Assay outcomes: PubChem BioAssay, National Center for Advancing Translational Sciences (NCATS)
TDP43 rescue = rescues yeast growth from TDP-43 toxicity; TDP-43 expressing yeast growth rescue, BacTiter-Glo, 24 h; Potency, µM (series often up to 46.1 µM), without a hit: top-dose growth rescue (activation), most hits filed as activators; hit rate 1.8% among 410,000; AID 652104; note: % of control where 0% means no effect; nearly all actives have a fitted effect of over 50% in size
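Growth rescue of TDP-43-toxic yeast measured as ATP luminescence (BacTiter-Glo). Cells grown to mid-log in raffinose, induced in galactose at OD600=0.02, exposed to compound 24 hr at 30 deg C.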
aSyn yeast inh = inhibitors of alpha-synuclein toxicity in yeast; Yeast expressing alpha-synuclein, growth rescue, BacTiter-Glo, 24 h; Potency, µM (top dose mostly 46.1 µM), for the others: at the highest dose growth rescue (activation), usual class: activators; hit rate 0.14% among 370,000; note: % of control where 0% means no effect; nearly all actives have a fitted effect of over 65% in size
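Galactose-induced alpha-syn yeast (OD600=0.02, raffinose-pregrown) + pinned cpd, 24 hr, 30 deg C; growth by BacTiter-Glo luminescence. Growth restoration scores as activation.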
ClpP mod = qHTS Assay for Activators of ClpP; hit rate 1.9% among 340,000; ATP-dependent Clp protease proteolytic subunit (Bacillus subtilis (strain 168)), P80244; Potency, µM (series often up to 57.5 µM), for inactives: top-dose activity change, negative = active; purified B. subtilis ClpP, FRET peptide cleavage, 20 min; AID 651965, 2013; active = well fitted falling curve with a large enough effect; inconclusive = small, poorly fitted or top-dose-only effect; inactive = no such curve, though single readings can be large or run the other way; note: the source files actives as falling curves though it sought activators and does not explain the sign; nearly all actives have a fitted effect of over 65% in size
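ClpP 10 microg/mL final, pH 8 Tris/KCl buffer with BSA, glycerol, Tween-20; compound pinned in; FRET-FV substrate; RT 20 min; Ex320/Em430; ΔFRET vs ADEP 5.8 microM, DMSO, no enzyme.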
Mm-Cpn inhibitor = inhibitors of Methanococcus maripaludis chaperonin TRiC (MmCpn). purified Mm-Cpn ATPase, ADP Transcreener TR-FRET. Potency, µM (doses to about 76.9 µM), for the others: at the top dose activity, negative = inhibition, hits mostly inhibitors. hit rate 0.031% among 330,000. AID 504842; note: % is set by controls: 0 for no effect and ±100 for the full control effect; nearly all actives have a fitted effect of over 80% in size
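Purified archaeal Mm-CPN (25nM final) preincubated 10 min at 37degC with compound, then 10uM ATP for 30 min at 37degC; ADP measured by HTRF Transcreener TR-FRET; buffer 30 mM TRIS pH 7.4, 100mM KCl, 5mM MgCl2, 1mM DTT.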
FUS yeast rescue = FUS proteinopathy suppression in yeast; S. cerevisiae FUS-expressing, growth rescue, OD600, 24 h; Potency, µM (doses to about 76.6 µM), actives largely listed as activators; hit rate 0.24% among 390,000;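 note: plate controls were DMSO vehicle for no effect and reference control for full effect; nearly all actives have a fitted effect of over 55% in size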
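Compound concentration series was pinned onto galactose-induced FUS-expressing yeast seeded at OD 0.005. Plates sat 24hr at 30C; absorbance at 600 nm gave growth. DMSO served as background control.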
Abeta rescue = compounds reversing amyloid beta toxicity in yeast; yeast expressing A-beta42, growth rescue, OD600, 48 h; response scale: 0% DMSO, 100% iron-clioquinol control; Potency, µM (highest dose often 46.1 µM), actives largely listed as activators; hit rate 0.063% among 410,000; AID 1347071; note: nearly all actives have a fitted effect of over 55% in size
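Yeast growth medium received pinned compounds, then yeast cells expressing toxic A-beta were added; plates incubated at 30 C for 48 hr. Growth read as absorbance at 600 nm, normalized to DMSO and equimolar FeCl3 plus clioquinol controls.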
The depositor's hits bear a star; i = inactive; ? = inconclusive; . = not tested or not shown; ! = repeats disagree; [ ] = another dose, or the depositor's remark. Most compounds without a hit are left out; they make up all but 3.6% or so of the library. Unless noted, calls come from the whole dose curve; as a rule, active = well fitted curve in the direction sought with a large enough effect; inconclusive = small, poorly fitted or top-dose-only effect, or another doubt; inactive = no such curve, though single readings can be large; an effect the other way counts as inactive or inconclusive. Potency is the fitted concentration of half-maximal effect.

SMILES	TDP43 rescue	aSyn yeast inh	ClpP mod	Mm-Cpn inhibitor	FUS yeast rescue	Abeta rescue
CCOC(=O)c1c(N)n(CCN2CCCCC2)c2nc3ccccc3nc12	-4.1%	1.4%	31.6µM*	0.0%	i	i
O=C1CCN(C(=O)CCCn2c(=O)oc3ccccc32)CC1	2.4%	0.9%	0.2%	-0.7%	i	i
O=Cc1c(NCc2ccc(Cl)cc2)c2ccccc2[nH]c1=O	?	14.0%	0.4%	1.5%	i	i
O=C(CCn1c(=O)oc2ccccc21)N1CCN(c2ccccc2Cl)CC1	12.6µM*	7.5%	0.0%	1.7%	i	i
Cn1cnc([N+](=O)[O-])c1Sc1ccc([N+](=O)[O-])cc1	20µM*	-17.9%	-0.8%	-1.7%	i	i
Cc1ccc(CNC(=O)c2ccc(CSc3nc4ccncc4n3Cc3ccc(C)cc3)cc2)cc1	1.3%	.	?	.	?	i
Cc1ccc(C)c(N2CCN(C(=O)C3CCN(Cc4nc(-c5cccc(Cl)c5)oc4C)CC3)CC2)c1	-10.8%	.	?	.	i	i
Cc1ccccc1CS(=O)(=O)Cc1ccc(C(=O)N2CCC3(CC2)OCCO3)o1	-7.1%	2.6%	0.5%	-1.5%	i	i
COc1ccc(Cl)cc1NC(=O)CCn1c(=O)oc2ccccc21	12.6µM*	8.2%	-2.4%	-2.5%	i	i
O=C(Nc1ccc2c(c1)OCCO2)c1cccn(Cc2ccccc2)c1=O	20µM*	.	1.3%	.	i	i
CC12CN3CC(c4ccccc4)(CN(C1)C31CCCCC1)C2=O	28.9%	4.7%	12.6µM*	-1.0%	i	?
O=[N+]([O-])c1ccc(C(c2ccc([N+](=O)[O-])cc2)c2ccc([N+](=O)[O-])cc2)cc1	-19.3%	6.8%	.	.	i	?
CCC1(C)Cc2ccccc2-c2c1c(=O)n(Cc1ccccc1)c1nnnn21 (stereo not given)	-18.3%	-2.7%	31.6µM*	1.6%	i	i
Cc1ccc(Sc2ccc(N3CCCC(C(=O)Nc4ccc(Cl)cc4)C3)nn2)cc1 (stereo not given)	25.8%	.	?	.	i	i
CCc1cc2c(cc1-c1csc(C/C(N)=N/O)n1)C(C)(C)CCC2(C)C	22.4µM*	11.1%	-1.3%	.	i	i
COCCCNC(=O)c1c(NC(=O)c2ccccc2Cl)n(Cc2ccccc2)c2nc3ccccc3nc12	-12.0%	-2.6%	?	0.6%	i	i
CCCCn1c(N)c(C(=O)NCCN2CCOCC2)c2nc3ccccc3nc21	1.5%	-5.4%	11.2µM*	-6.4%	i	i[9.22 µM]
COCCNC(=O)c1c(NC(=O)c2ccco2)n(Cc2ccccc2)c2nc3ccccc3nc12	7.6%	-5.6%	25.1µM*	-0.3%	i	i
COc1cccc(C2(O)CCSCC2CN(C)C)c1 (stereo not given)	10.1%	-0.8%	3.55µM*	-2.2%	.	i
COc1ccc(S(=O)(=O)Cc2ccc(C(=O)N3CCC4(CC3)OCCO4)o2)cc1	2.51µM*	-7.7%	-0.2%	-1.9%	i	i
O=C(OCCCCN1C(=O)c2ccccc2C1=O)c1ccc(Br)o1	?	4.4%	-1.5%	0.7%	i	i
CCC(C)NC(=O)c1c(N)n(CCCOC)c2nc3ccccc3nc12 (stereo not given)	25.1µM*	10.8%	?	-3.5%	i	i
CC(=O)OCC12CC(OC(=O)CC(C)C)C(C)=CC1OC1C(O)C(OC(C)=O)C2(C)C12CO2 (stereo not given)	1.78µM*	?	?	.	.	i
CCCC1(CC(C)C)C(=O)NC(=S)NC1=O	19.6%	3.1%	28.2µM*	.	.	i
CCC1(CC(C)C)C(=O)NC(=S)NC1=O	-15.0%	-0.7%	0.9%	.	.	i
SMILES	TDP43 rescue	aSyn yeast inh	ClpP mod	Mm-Cpn inhibitor	FUS yeast rescue	Abeta rescue
COCCn1cc(C(=O)N2CCC3(CC2)OCCO3)c2c3ccccc3n(C)c2c1=O	-9.9%	3.6%	20µM*	-2.6%	i	i
Cc1cccc(N2CCc3c2nc2ccccc2c3N)c1	11.7%	0.1%	25.1µM*!	-2.6%	i	i
O=[N+]([O-])c1ccc(S(=O)(=O)N2CCn3cccc3C2c2ccccc2F)cc1 (stereo not given)	22.4µM*	.	0.5%	.	?	i
Cc1onc(-c2ccccc2)c1C(=O)N[C@@H]1C(=O)N2C1SC(C)(C)[C@@H]2C(=O)O (stereo not given in full)	?	-0.4%	-1.0%	.	i	i
C=CCCC[C@@H]1OC(=O)CNC(=O)C([C@@H](C)CC)NC(=O)[C@@H]2CCCN2C(=O)C([C@@H](C)CC)OC(=O)[C@H](Cc2ccccc2)N(C)C(=O)[C@H](C(C)C)NC(=O)C1(C)C (stereo not given in full)	-1.8%	10.9%	0.2%	.	3.98µM*	i
C=CCNC(=O)c1c(N)n(Cc2ccco2)c2nc3ccccc3nc12	-4.4%	0.6%	15.8µM*	-2.8%	?	i
O=C(Nc1ccc(Oc2ccc(Cl)cc2)c(Cl)c1)c1cc(I)cc(I)c1O	?	-7.0%	0.7%	?	i	i
CC12CN3CC(C)(CN(C1)P3(=O)Oc1ccccc1)C2=O (stereo not given)	14.6%	-0.7%	-1.3%	1.6%	i	i
CCC(=O)O[C@H]1CC[C@H]2[C@@H]3CCC4=CC(=O)CC[C@]4(C)[C@H]3CC[C@]12C	14.1µM*	0.6%	-0.3%	.	i	i
Cc1cc(-c2ccc(C)c(S(=O)(=O)N3CCOc4ccc(Cl)cc43)c2)on1	?	.	2.8%	.	i	i
CCC(C)NC(=O)c1c(N)n(CC2CCCO2)c2nc3ccccc3nc12 (stereo not given)	?	25.9%	35.5µM*	-2.1%	?	i
CCOc1cc(-c2nc3c(C)cccn3c2NCC2CCCO2)ccc1O (stereo not given)	5.5%	-7.8%	14.1µM*	-13.5%	.	i
Cc1cc(N2CCCCC2)nc2ccc(NC(=O)CCC(=O)N3CCN(c4cccc(Cl)c4)CC3)cc12	12.0%	.	31.6µM*	.	i	i
CC(C)CCNC(=O)c1c(N)n(CC2CCCO2)c2nc3ccccc3nc12 (stereo not given)	-27.4%	11.4%	?	-5.2%	?	i
O=C(CSc1ccc(Cl)cc1)NC1=NN(c2ccccc2)C(=O)C1	?	-24.4%	1.4%	-0.3%	i	i
CC(C)(C)C(=O)C(Oc1ccc(Cl)cc1)n1cncn1 (stereo not given)	11.2µM*	?	-1.6%	.	i	i
CCCCn1c(NC(=O)c2ccc(Br)o2)c(C(=O)OCC)c2nc3ccccc3nc21	2.7%	-0.1%	.	-16.7%	i	i
